Screening results from PubChem.
Vaccinia Venus – qHTS for Stage-Specific Inhibitors of Vaccinia Orthopoxvirus: Venus Reporter Primary qHTS; Vaccinia virus Venus reporter expression, fluorescence; Potency, µM (series often up to 36.5 µM), for the others: at the highest dose activity change, negative = inhibition, hits mostly inhibitors; actives 0.46% (n = 330,000); calls by dose curve; tested in A549 cells; further: on the % scale 0 is the no-effect control and ±100 the full control effect; nearly all actives have a fitted effect of over 30% in size
VACV mCherry inh – qHTS for Stage-Specific Inhibitors of Vaccinia Orthopoxvirus: mCherry Reporter Primary qHTS; actives 0.63% (n = 310,000); Vaccinia virus mCherry reporter infection, fluorescence; Potency, µM (doses to about 36.5 µM), inactives show at the top dose activity change, negative = inhibition, most hits filed as inhibitors; calls by dose curve; tested in A549 cells; further: on the % scale 0 is the no-effect control and ±100 the full control effect; nearly all actives have a fitted effect of over 35% in size
HCV inh – qHTS Assay for Inhibitors of Hepatitis C Virus (HCV). Huh7.5.1 HCVcc-Cre infection, luciferase reporter, 44 h. Potency, µM (doses to about 41.8 µM), inactives show top-dose activity change, negative = inhibition, actives largely listed as inhibitors. actives 3.4% (n = 340,000); further: on the % scale 0 is the no-effect control and ±100 the full control effect
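Infectious HCVcc-Cre (~0.5 moi) was added to cells just after compound, with cells seeded 4 h earlier at 1,000 per well. Luciferase activity after 44 h culture reported infection; substrate was incubated 15 min at room temperature before reading.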
Pf growth 96h – Primary qHTS for delayed death inhibitors of the malarial parasite plastid, 96 hour incubation; P. falciparum luciferase reporter growth, 96 h; Potency, µM (top dose mostly 28.7 µM), for inactives: top-dose activity change, negative = inhibition, most hits filed as inhibitors; actives 6.9% (n = 320,000); AID 504834, 2011; further: on the % scale 0 is the no-effect control and ±100 the full control effect
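Compounds incubated with erythrocytes infected by luciferase-expressing P. falciparum (2% hematocrit, 0.05% parasitemia final) for 96 hours, 37 C in 5% CO2. Growth inhibition scored as decreased luciferase luminescence.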
Pf growth 48h – Primary qHTS for delayed death inhibitors of the malarial parasite plastid, 48 hour incubation. P. falciparum luciferase growth in erythrocytes, 48 h. Potency, µM (doses to about 28.7 µM), without a hit: at the highest dose activity change, negative = inhibition, hits mostly inhibitors. actives 5.9% (n = 310,000); further: on the % scale 0 is the no-effect control and ±100 the full control effect
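Luminescence readout; reporter = integrated firefly luciferase in P. falciparum. RBC culture at 2% hematocrit, 0.1% parasitemia final, 37 C/5% CO2; decreased signal taken as growth inhibition.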
NS1 inh – qHTS Assay for Inhibitors of Influenza NS1 Protein Function. Potency, µM (top dose mostly 46.1 µM), for the others: top-dose activity, positive = more growth. actives 0.4% (n = 270,000). AID 2326, 2010; calls by dose curve; further: actives are rising curves; nearly all actives have a fitted effect of over 50% in size
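Read-out: OD600 growth recovery of NS1-expressing budding yeast. Cells grown overnight at 30C in -URA glucose medium, washed, resuspended and diluted 1:100 in 2% galactose assay medium, pH 6.0. Same strain lacking NS1 served as positive control.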
Active calls of the source: *; ! = a repeat was not active; [ ] = dose if it differs, or a comment. A selection: hits, their analogues and other compounds. The true share with any hit is near 11%. Unless noted, the call rests on the fitted dose curve; in most records, active means well fitted inhibition curve with a large enough effect; inconclusive means small, poorly fitted or top-dose-only effect, or another doubt; inactive means no such curve, though single readings can be large or run the other way. Potency means the concentration at half of the fitted maximal effect.

`COc1ccc(S(=O)(=O)N2CC(O)CC2C(=O)OCC(=O)Nc2ccc(Cl)cn2)cc1` (configuration not stated) gave Vaccinia Venus -9%, VACV mCherry inh -10%, HCV inh 6%, Pf growth 96h 1.5µM*, Pf growth 48h 7% and NS1 inh -1%.
`COc1ccc(NC(=O)Nc2ccccc2SC)cc1OC` gave Vaccinia Venus -6%, VACV mCherry inh -6%, HCV inh inconclusive, Pf growth 96h inconclusive, Pf growth 48h 87% and NS1 inh 6%.
`Cc1cccc(N2CCN(CCCNC(=O)c3ccc(NC(=O)C4=CSCCO4)cc3)CC2C)c1` (configuration not stated) gave Vaccinia Venus -24%, VACV mCherry inh inactive, HCV inh 11µM*, Pf growth 96h -3%, Pf growth 48h inconclusive and NS1 inh 2%.
For Cc1[nH]c2ccc(C(=O)OC(C)C(=O)NC3(C#N)CCCCC3)cc2c1C (configuration not stated) the results were Vaccinia Venus -15%, VACV mCherry inh -7%, HCV inh 14µM*, Pf growth 96h -22% and Pf growth 48h inconclusive.
Screening COc1ccc(C)cc1-n1nnnc1SCC(=O)Nc1cccnc1Cl returned Vaccinia Venus -9%, VACV mCherry inh -1%, HCV inh inconclusive, Pf growth 96h 14%, Pf growth 48h 14% and NS1 inh -5%.
For CCCc1cc(=O)[nH]c(SCC(=O)NC(=O)c2ccccc2)n1 the results were HCV inh 4%, Pf growth 96h 0.41µM*, Pf growth 48h 14% and NS1 inh -9%.
`CCOC(=O)N1CCN(C(=O)C2CCN(C(=O)c3ccc(C(C)(C)C)cc3)CC2)CC1` gave Vaccinia Venus -12%, VACV mCherry inh -11%, HCV inh 12%, Pf growth 96h -17%, Pf growth 48h 9.3µM* and NS1 inh -11%.
`O=C(CCN1C(=O)COc2ccccc21)NCCCN1CCCC1` gave HCV inh 1%, Pf growth 96h 0%, Pf growth 48h -1% and NS1 inh 6%.
`COc1ccc(OC)c(C2C(C(C)=O)=C(O)C(=O)N2c2ccc(F)cc2)c1` (configuration not stated) gave HCV inh 17%, Pf growth 96h inconclusive, Pf growth 48h 1% and NS1 inh -63%.
For Clc1ccc(-c2c(C3=NCCCN3)nnn2-c2ccc(Cl)cc2)cc1 the results were Vaccinia Venus -11%, VACV mCherry inh 19%, HCV inh inconclusive, Pf growth 96h inconclusive, Pf growth 48h inconclusive and NS1 inh -6%.
For FC(F)(F)c1cccc(CNC(=S)Nc2ccccc2)c1 the results were Vaccinia Venus -8%, VACV mCherry inh inactive, HCV inh -4%, Pf growth 96h inconclusive, Pf growth 48h inconclusive and NS1 inh -1%.
For O=C(CCCN1C(=O)/C(=C/c2ccccc2Cl)SC1=S)NNC(=O)c1cccnc1 the results were HCV inh -9%, Pf growth 96h inconclusive, Pf growth 48h 9.3µM* and NS1 inh 4%.
Cc1ccc(SCC(=O)Nc2ccc(-c3nc4ccccc4[nH]3)cc2)cc1 was read as Vaccinia Venus inconclusive, VACV mCherry inh -28%, HCV inh inconclusive, Pf growth 96h 41%, Pf growth 48h 12µM* and NS1 inh 1%.
CCOc1ccc(S(=O)(=O)N2CCN(Cc3ccccc3)CC2)cc1 was read as Vaccinia Venus -11%, VACV mCherry inh -15%, HCV inh -15%, Pf growth 96h -88%, Pf growth 48h -8% and NS1 inh -14%.
`COc1ccc(OCCC(=O)OCC(=O)NCCc2ccccc2)cc1` gave Vaccinia Venus -3%, VACV mCherry inh -6%, HCV inh 13%, Pf growth 96h 17% and Pf growth 48h 7%.
`COc1ccc(-c2nc(Cn3c(SCc4ccccc4F)nc4cccnc43)c(C)o2)cc1` gave Vaccinia Venus -10% and VACV mCherry inh -12%.
`CC(C)c1ccc(/C=N\NC(=O)c2ccc(Cn3cccn3)o2)cc1` gave Vaccinia Venus -10%, VACV mCherry inh -11%, HCV inh 2%, Pf growth 96h -24%, Pf growth 48h 1% and NS1 inh -2%.
Screening COc1ccc([C@]23Cc4ccccc4C(O2)c2c(c4ccc(OC)cc4oc2=O)O3)cc1 returned Pf growth 96h 1.7µM*, Pf growth 48h inconclusive and NS1 inh -5%.
`COc1cc(C2NC(=O)NC(C)=C2C(=O)OC2CCCCC2)cc(Br)c1O` (configuration not stated) gave Vaccinia Venus -15%, VACV mCherry inh -19%, HCV inh 21%, Pf growth 96h 13µM* and NS1 inh -4%.
C[C@H]1CCC/C=C/[C@@H]2C[C@H](O)C[C@H]2[C@H](O)[C@H](S(=O)c2ccc(O)cc2)CC(=O)O1 (some centres not stated) was read as Vaccinia Venus inconclusive, VACV mCherry inh inconclusive and HCV inh 0.56µM*.
For Cc1onc(-c2c(Cl)cccc2Cl)c1C(=O)N[C@@H]1C(=O)N2[C@@H]1SC(C)(C)[C@@H]2C(=O)O the results were Vaccinia Venus -14%, VACV mCherry inh -5%, HCV inh 0.5µM*!, Pf growth 96h -13%, Pf growth 48h inconclusive and NS1 inh 3%.
Screening CCNc1nn2ccccc2c1/C=C(\C#N)C(=O)OCC returned Vaccinia Venus -30%, VACV mCherry inh -19%, HCV inh 10µM*, Pf growth 96h -6%, Pf growth 48h 30% and NS1 inh -9%.
`CCOc1ccc(-c2noc(-c3ccncc3)n2)cc1OCC` gave HCV inh inconclusive, Pf growth 96h 13%, Pf growth 48h 11% and NS1 inh -12%.
Screening Cc1ccc(NS(=O)(=O)c2c(C)nc3sccn3c2=O)cc1 returned Vaccinia Venus -9%, VACV mCherry inh -4%, HCV inh 13%, Pf growth 96h 0%, Pf growth 48h -4% and NS1 inh -10%.
Screening Cc1ccc(-c2cn3c(n2)sc2cc(C(=O)NCCCN4CCCCC4)ccc23)cc1 returned Vaccinia Venus 8.9µM* and VACV mCherry inh 11µM*.
Screening COc1ccc(OC)c(C2C(C(=O)O)c3ccccc3C(=O)N2C)c1 (configuration not stated) returned Vaccinia Venus -11%, VACV mCherry inh -13%, HCV inh 9%, Pf growth 96h 9%, Pf growth 48h 0% and NS1 inh 5%.
Cc1cc2cc3c(cc2nc1SCC(=O)N1CCN(C(=O)c2ccco2)CC1)OCO3 was read as Vaccinia Venus -9%, VACV mCherry inh -13%, HCV inh inconclusive, Pf growth 96h inconclusive, Pf growth 48h 13µM* and NS1 inh -47%.
